Laboratory results from PubChem BioAssay (NCATS).
Results filed as inconclusive are left out. Entries that show only a call come without a potency. Active and inactive are the calls of the source. Calls come from the whole dose curve; as a rule, active = well fitted cell-killing curve with a large enough effect; inconclusive = small, poorly fitted or top-dose-only effect; inactive = no such curve, though single readings can be large or run the other way.

test: qHTS of pediatric cancer cell lines to identify multiple opportunities for drug repurposing: Primary screen for LAN-5 cells (AID 1347100); settings: LAN-5 neuroblastoma viability, CellTiter-Glo luminescence, 48 h; series mostly up to 46 µM
Excerpt: Drug repurposing or repositioning has been offered as a strategy for drug development in oncology programs. This approach has special potential for childhood cancers and other rare or orphan diseases, where the expected return on new drug development has been a disincentive to pharmaceuticals.
In this project we exploit the poly-pharmacology of drugs to discover new indications via phenotypic screening of a panel of 19 well-characterized cell lines derived from solid tumors seen in children and adolescents. The goal is to identify approved drugs with previously unrecognized anticancer properties that has the potential to reveal new mechanisms and biological processes involved in carcinogenesis or drug resistance. We employed a titration-based paradigm (quantitative high-throughput screening or qHTS), where all compounds were tested at multiple concentrations for their effect on cell viability. Concentration-response curves (CRCs) were derived directly from the primary screen, and both potency and efficacy values were used to identify compounds with robust bioactivity profiles. We screened the NIH Chemical Genomics Center (NCGC) Pharmaceutical Collection (NPC) and Mechanism Interrogation Plate (MIPE) small molecule collections of approved and investigational compounds against these cell lines; and measured metabolically active cells after 48 hours of compound treatment as a proxy for cell viability.
Assay Submitter: Nathalia J. Martinez, National Center for Advancing Translational Sciences, National Institutes of Health, Rockville, MD, USA; email: natalia.martinez@nih.gov
[1] Shen, M et al. Quantitative high-throughput phenotypic screening of pediatric cancer cell lines identifies multiple opportunities for drug repurposing. Oncotarget 2017 Dec 19;9(4):4758-4772. PMID 29435139.
The cells were obtained from University of North Carolina (UNC), Pediatric Preclinical Testing Program (PPT), and Coriell Institute (CI).
qHTS cell viability assay:
Cells were assayed in growth media at a density of 500-1,000 cells/well. Five microliters of cells were dispensed into 1,536-well, white, solid-bottom, TC-treated plates (Greiner Bio One) using a multidrop dispenser and incubated at 37 degrees C, 5% CO2, under a humidified atmosphere for 5 hours. Twenty-three nanoliters of compounds and controls (neutral control DMSO or positive control bortezomib at final concentration of 2.3 µM) were subsequently transferred by Kalypsys pintool. For primary screens, the MIPE collection was tested at 11-point dilutions (final concentrations range from 0.78 nM to 46 µM) and the NPC collection at 8-point dilutions (final concentrations range from 0.59 nM to 46 µM). Compounds tested in follow-up screens were assayed at 11-point dilutions. Cells were incubated for 48 hours, followed by addition of 3 µL of CellTiter-Glo (Promega). After a 15 min incubation at room temperature, samples were analyzed for luminescence intensity using a ViewLux High-throughput CCD imager equipped with clear filters.
Potency is the fitted concentration of half-maximal effect.

Structure (SMILES)	Potency
CC(=O)Nc1ccc(OC[C@](C)(O)C(=O)Nc2ccc([N+](=O)[O-])c(C(F)(F)F)c2)cc1	inactive
C[C@]12CCC(=O)C(O)=C1CC[C@@H]1[C@H]3CCC(=O)[C@@]3(C)CC[C@@H]12	inactive
C[C@@H]1CC[C@@]2(OC1)O[C@H]1C[C@H]3[C@@H]4CC=C5C[C@@H](O[C@@H]6O[C@H](CO)[C@@H](O[C@@H]7O[C@@H](C)[C@H](O)[C@@H](O)[C@@H]7O)[C@H](O)[C@@H]6O[C@@H]6O[C@@H](C)[C@H](O)[C@@H](O)[C@@H]6O)CC[C@]5(C)[C@@H]4CC[C@]3(C)[C@@H]1[C@H]2C	3720 nM (active)
COc1ccc2c(c1)CN(C)CC2c1ccc(Cl)c(Cl)c1 (stereo not given)	20900 nM (active)
CN(C)[C@@H]1C(=O)C(C(N)=O)=C(O)[C@@]2(O)C(=O)C3=C(O)c4c(O)cccc4[C@@](C)(O)[C@H]3[C@H](O)[C@@H]12	inactive
CC(O)CN1CCN(CC(=O)[O-])CCN(CC(=O)[O-])CCN(CC(=O)[O-])CC1.[Gd+3] (stereo not given)	inactive
CN[C@@H](C)[C@H](O)c1ccccc1	inactive
CCCCCCCCCC(CC)c1ccc(S(=O)(=O)O)cc1 (stereo not given)	inactive
CC(C)(C)C(O)C(Oc1ccc(Cl)cc1)n1cncn1 (stereo not given)	inactive
CCOC(=O)c1cncn1[C@H](C)c1ccccc1	inactive
C[C@]12CC[C@H]3[C@@H](CCC4=CC(=O)CC[C@@]43C)[C@H]1CC[C@H]2O	inactive
CN(C)NC(=O)CCC(=O)O	inactive
Nc1ccc(Cl)cc1	inactive
O=C(N[C@H]1CN2CCC1CC2)c1ccc(Cl)cc1	inactive
C=CC(=O)NCNC(=O)C=C	inactive
C1=C2CCCN[C@H]2[C@@H]2C[C@H]1[C@@H]1CCCCN1C2	inactive
Nc1ccc(Cl)cc1N	24300 nM (active)
Oc1ccc2c3c1O[C@H]1c4[nH]c5c(c4C[C@@]4(O)[C@@H](C2)N(CC2CC2)CC[C@]314)C[C@@]1(O)[C@H]2Cc3ccc(O)c4c3[C@@]1(CCN2CC1CC1)[C@H]5O4	inactive
COc1ccc(CC2NCCc3cc(OC)c(OC)cc32)cc1OC (stereo not given)	inactive
O=C(O)c1cc(Oc2ccc(C(F)(F)F)cc2Cl)ccc1[N+](=O)[O-]	inactive

Structure (SMILES)	Potency
O=c1[nH]c2ccc(Cl)cc2c(N[C@@H]2CN3CCC2CC3)c1-c1nc2ccccc2[nH]1	148 nM (active)
CC=C(C)C(=O)N[C@@H](c1ccccc1)[C@@H](O)C(=O)O[C@H]1C[C@@]2(O)[C@@H](OC(=O)c3ccccc3)[C@@H]3[C@]4(OC(C)=O)CO[C@@H]4C[C@H](O)[C@@]3(C)C(=O)[C@H](OC(C)=O)C(=C1C)C2(C)C	1 nM (active)
C=C[C@@H]1CN2CCC1C[C@H]2[C@H](O)c1ccnc2ccccc12 (stereo not given in full)	inactive
O=[N+]([O-])c1c2ccccc2cc2ccccc12	inactive
C[C@@]12OC(=O)[C@]1([C@@H](O)[C@@H]1C=CCCC1)NC(=O)[C@H]2CCCl	52.6 nM (active)
CCNC(=O)CC1N=C(c2ccc(Cl)cc2)c2cc(OC)ccc2-n2c(C)nnc21 (stereo not given)	10500 nM (active)
CCCCC(CC)COC(=O)c1ccccc1C(=O)OCC(CC)CCCC (stereo not given)	inactive
COC(C)(C)CCCC(C)C/C=C/C(C)=C/C(=O)OC(C)C (stereo not given)	inactive
COC(=O)c1cncn1C(C)c1ccccc1 (stereo not given)	inactive
CCN1CCN(C(=O)Cc2ccc(Nc3ncc(F)c(Nc4ccc(C(=O)Nc5ccccc5Cl)cc4)n3)cc2)CC1	469 nM (active)
CCCCCCCCCCCCCCCC[N+](C)(C)C	23700 nM (active)
C[C@@H]1O[C@@H](O[C@@H]2C=C3CC[C@@H]4[C@@H](CC[C@]5(C)[C@H](c6ccc(=O)oc6)CC[C@@]45O)[C@@]3(C)CC2)[C@H](O)[C@H](O)[C@H]1O	14.8 nM (active)
CC(=Cc1csc(C)n1)[C@@H]1C[C@H]2O[C@@H]2CCC[C@H](C)[C@@H](O)[C@@H](C)C(=O)C(C)(C)[C@@H](O)CC(=O)O1	1 nM (active)
CO/C=C(/C(=O)OC)c1ccccc1Oc1cc(Oc2ccccc2C#N)ncn1	21700 nM (active)
CC=C(C)C(=O)O[C@H]1C(C)=C2[C@@H]3OC(=O)[C@@](C)(O)[C@@]3(O)[C@@H](OC(=O)CCC)C[C@](C)(OC(C)=O)[C@@H]2[C@@H]1OC(=O)CCCCCCC	41.8 nM (active)
O=S(=O)(O)C(F)(F)C(F)(F)C(F)(F)C(F)(F)C(F)(F)C(F)(F)C(F)(F)C(F)(F)F	inactive
C#C[C@]1(O)C=C[C@@H]2[C@@H]3CCC4=CC(=O)CC[C@@H]4[C@H]3CC[C@@]21CC	inactive
CCN(CC)C(=O)c1ccc(C2=CC3(CCNCC3)Oc3cccc(O)c32)cc1	inactive
CC(=CCCC1=CCC(C2=CC(=O)OC2O)OC1O)CCC1=C(C)CCCC1(C)C (stereo not given)	inactive
O=C(O)COc1ccccc1	inactive
